Measured values published in PubChem BioAssay (NCATS).
Results filed as inconclusive are left out. Values without a mark were called inactive. Calls come from the whole dose curve; as a rule, active = well fitted inhibition curve with a large enough effect; inconclusive = small, poorly fitted or top-dose-only effect; inactive = flat fitted curve, though single readings scatter.

Each compound was assayed on KB-3-1 (assay: Cytotoxic Profiling of Annotated Libraries Using Quantitative High-Throughput Screening (AID 1296008; note: nearly all actives have a fitted effect of over 60% in size)). Details: Five cell lines viability, CellTiter-Glo ATP luminescence, 48-72 h; max response: hits give low values.
Method in brief: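 Cells exposed to compounds for 48 or 72 hr at 37 degrees Celsius. Viability read as ATP-coupled luminescence with CellTiter-Glo after 10 min at room temperature.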
% is set by controls: 0 for no effect and ±100 for the full control effect.

SMILES | max response
CC(C)CN(C[C@@H](OP(=O)(O)O)[C@H](Cc1ccccc1)NC(=O)O[C@H]1CCOC1)S(=O)(=O)c1ccc(N)cc1 | 1.96%
O=C1CC[C@@H](C(=O)N[C@H]2C[C@@H]2c2ccccc2)N1 | -13%
CO/N=C(\C(=O)N[C@@H]1C(=O)N2C(C(=O)O)=C(CSC(=O)c3ccco3)CS[C@H]12)c1csc(N)n1 | 1.31%
Cc1cc(O)c2c(c1)O[C@@]1(C)CC[C@H]3C(C)(C)CCCC34CO[C@@H]2[C@H]41 (some centres undefined) | -3.47%
